Laboratory results taken from PubChem BioAssay (NCI).
Compounds without any hit were thinned out: in the full panel of roughly 79,000, 15% have a hit. Values without a mark were called inactive. Activity calls are given as the source filed them. Rule as the data show it: active = growth inhibition above about 70%; inactive = the rest.

Key:
[1] = NCI Yeast Anticancer Drug Screen. Data for the rad50 strain (AID 155);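 also: 0% = growth of vehicle-only cultures of the same strain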; conditions: S. cerevisiae rad50 strain growth inhibition; at 50.0 µM; hits give high values
Outline: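 Readout: growth inhibition relative to vehicle-treated cultures. Compound exposure was carried out in a genetically defined yeast strain deficient in DNA damage repair.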

[2] = NCI Yeast Anticancer Drug Screen. Data for the mec2-1 strain (AID 157); conditions: S. cerevisiae mec2-1 strain, at 50.0 µM, hits give high values
Outline: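 Yeast mec2-1 mutant treated with compound. Readout: growth inhibition vs vehicle controls.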

[3] = NCI Yeast Anticancer Drug Screen. Data for the sgs1 mgt1 strain (AID 161);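 also: 0% = growth of cultures given vehicle only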; conditions: S. cerevisiae sgs1 mgt1 strain, at 50.0 µM, hits give high values
Outline: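 Read-out: growth inhibition vs vehicle controls. Cells: mutant yeast strain deficient in DNA damage repair.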

[4] = NCI Yeast Anticancer Drug Screen. Data for the cln2 rad14 strain (AID 165);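 also: 0% = growth equal to vehicle treated cultures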; conditions: S. cerevisiae cln2 rad14 strain, at 50.0 µM, hits give high values
Outline: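 cln2 rad14 yeast strain; compound exposure; growth inhibition read vs vehicle controls.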

[5] = NCI Yeast Anticancer Drug Screen. Data for the bub3 strain (AID 167); conditions: S. cerevisiae bub3 mutant strain, at 50.0 µM, hits give high values
Outline: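 Readout: yeast growth inhibition, expressed relative to vehicle-only wells. The test organism is a mutant strain from a panel with lesions in DNA repair or checkpoint genes.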

[6] = NCI Yeast Anticancer Drug Screen. Data for the mlh1 rad18 strain (AID 175); conditions: S. cerevisiae mlh1 rad18 strain growth inhibition; at 50.0 µM; hits give high values
Outline: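 Yeast w/ defined DNA-repair lesions; compound exposure; growth vs vehicle controls → % inhibition.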

`O=C(O)c1ccc2c(c1)S(=O)(=O)NC2=O` showed a growth inhibition [1] of 1.15%, a growth inhibition [2] of 10.2% and a growth inhibition [3] of 13%. It also gave a growth inhibition [4] of -26.1%, a growth inhibition [5] of 12.1% and a growth inhibition [6] of -8%.
`ClC(c1ccccc1)(c1ccccc1)C(Cl)(c1ccccc1)c1ccccc1` showed a growth inhibition [1] of 45.9%, a growth inhibition [2] of 5.05% and a growth inhibition [3] of 24.1%. For the same molecule, the growth inhibition [4] was 11.8%, the growth inhibition [5] was 4.6% and the growth inhibition [6] was 26.9%.
`Cc1nc2[nH]ncn2c(=O)c1CCCl` gave a growth inhibition [1] of 20.9%, a growth inhibition [2] of -31.9% and a growth inhibition [3] of -11.9%. The growth inhibition [4] was -7.55%, the growth inhibition [5] was 8.1% and the growth inhibition [6] was 9.4%.
`Nc1cc(=O)[nH]c(N)n1` showed a growth inhibition [1] of 10.2%, a growth inhibition [2] of -23.9% and a growth inhibition [3] of -19.6%. The growth inhibition [4] was -83.9%, the growth inhibition [5] was -5% and the growth inhibition [6] was -21.9%.
`O=C1/C(=C/c2ccccc2)N=C2Sc3c(nc[nH]c3=O)N12` showed a growth inhibition [1] of 16.5%, a growth inhibition [2] of -23.8% and a growth inhibition [3] of -12.4%. The growth inhibition [4] was -7.25%, the growth inhibition [5] was 10.4% and the growth inhibition [6] was -39.2%.
In the case of `O=c1[nH]nc(NC2Nc3ccccc3N2)c2ccccc12`, the growth inhibition [1] is reported as 17.3%, the growth inhibition [2] is reported as 15.1% and the growth inhibition [3] is reported as 9.15%. It also gave a growth inhibition [4] of -19.2%, a growth inhibition [5] of 6.6% and a growth inhibition [6] of 13.4%.
Molecule `Nc1nc(SCC(=O)O)nc2nc[nH]c12` has a growth inhibition [1] of -0.15%, a growth inhibition [2] of 3.15% and a growth inhibition [3] of -13.3%. For the same molecule, the growth inhibition [4] was -32%, the growth inhibition [5] was -7.5% and the growth inhibition [6] was 4.95%.
With `CCOC(=O)CCC(=O)C(=O)OCC` the growth inhibition [1] was 13.1%, the growth inhibition [2] was -24.8% and the growth inhibition [3] was 13.2%. It also gave a growth inhibition [4] of 20.9%, a growth inhibition [5] of 1.4% and a growth inhibition [6] of 20.1%.
In the case of `COc1cc2c(c(OC)c1OC)-c1ccc(OC)c(=O)cc1C(NC(=S)Nc1ccccc1)CC2` (centres undefined), the growth inhibition [1] is reported as 96.5% (active), the growth inhibition [2] is reported as 96.8% (active) and the growth inhibition [3] is reported as 96.8% (active). The growth inhibition [4] was 93.5% (active), the growth inhibition [5] was 95.6% (active) and the growth inhibition [6] was 96.5% (active).
In the case of `CSc1ccc(OC(=O)Nc2ccc(Cl)c(Cl)c2)cc1C`, the growth inhibition [1] is reported as 95.3% (active), the growth inhibition [2] is reported as 96.5% (active) and the growth inhibition [3] is reported as 96.9% (active). The growth inhibition [4] was 95% (active), the growth inhibition [5] was 94.7% (active) and the growth inhibition [6] was 95.1% (active).
Molecule `Cn1c(=O)c2c(nc(C[N+]3([O-])CCOCC3)n2C)n(C)c1=O` has a growth inhibition [1] of -4.75%, a growth inhibition [2] of -34.9% and a growth inhibition [3] of -27.9%. The growth inhibition [4] was 8.35%, the growth inhibition [5] was -11.5% and the growth inhibition [6] was -27.9%.
`CC(=O)C1CC(CCC2([N+](=O)[O-])CCC(C)(O)C(C(C)=O)C2)([N+](=O)[O-])CCC1(C)O` (centres undefined) showed a growth inhibition [1] of 3.3%, a growth inhibition [2] of 5.05% and a growth inhibition [3] of 6.7%. For the same molecule, the growth inhibition [4] was 2.6%, the growth inhibition [5] was 12.3% and the growth inhibition [6] was 20.6%.
For `CC(=O)OCC1OC(n2c(Br)nc3c2c(=O)n(C)c(=O)n3C)C(OC(C)=O)C1OC(C)=O` (centres undefined), the growth inhibition [1] was -19.9%, the growth inhibition [2] was -1.3% and the growth inhibition [3] was -14.3%. It also gave a growth inhibition [4] of -7.95%, a growth inhibition [5] of -0.95% and a growth inhibition [6] of 0.25%.
With `C1C[O][Ge]2([O]1)[O]CC[O]2` the growth inhibition [1] was -24.9%, the growth inhibition [2] was -4.95% and the growth inhibition [3] was -16.2%. It also gave a growth inhibition [4] of 17.1%, a growth inhibition [5] of -13.2% and a growth inhibition [6] of -5.95%.
For `CCOC(=O)c1ncc(Cl)cc1NC(=O)CC(=O)Nc1cc(Cl)cnc1C(=O)OCC`, the growth inhibition [1] was 59.8%, the growth inhibition [2] was -8% and the growth inhibition [3] was 32.5%. The growth inhibition [4] was -31.1%, the growth inhibition [5] was 1.1% and the growth inhibition [6] was 20.3%.
For `O=C1C=C[C@@H](COC2OC(CO)C(O)C(O)C2O)O1` (some centres undefined), the growth inhibition [1] was 6.35%, the growth inhibition [2] was -28.8% and the growth inhibition [3] was 5.25%. The growth inhibition [4] was 15.8%, the growth inhibition [5] was 24.9% and the growth inhibition [6] was 27.8%.
For `Brc1cccc2ccccc12`, the growth inhibition [1] was 23.6%, the growth inhibition [2] was -13.9% and the growth inhibition [3] was 0.7%. For the same molecule, the growth inhibition [4] was -38%, the growth inhibition [5] was -12.3% and the growth inhibition [6] was 6.85%.
In the case of `Cc1nnnn1C12CC3CC(CC(C3)C1)C2`, the growth inhibition [1] is reported as 11.7%, the growth inhibition [2] is reported as 5.7% and the growth inhibition [3] is reported as -5.75%. The growth inhibition [4] was -14.3%, the growth inhibition [5] was -15.7% and the growth inhibition [6] was 15.1%.
`O=C(CCCn1ccnc1[N+](=O)[O-])NCCn1cnc([N+](=O)[O-])c1` showed a growth inhibition [1] of 8.9%, a growth inhibition [2] of 29.6% and a growth inhibition [3] of 5.2%. It also gave a growth inhibition [4] of 5.75%, a growth inhibition [5] of -9.4% and a growth inhibition [6] of 61%.
